The values below come from PubChem BioAssay AID743497 (The Scripps Research Institute Molecular Screening Center, 2014).

By IC50 is commonly meant the concentration needed to halve the response being measured.

Each structure is given as a SMILES string. The source made the active and inactive calls.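 Rule for the calls: active = IC50 of 10 µM or lower; inactive = IC50 above 10 µM.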

This assay is described as follows: binders of r(CAG) RNA repeats, SAR follow-up, biochemical, fluorescence, dose response, MedChem round 1 (AID 743497). Particulars: r(CAG) RNA 1x1 AA loop, TO-PRO-1 displacement fluorescence.
For the compound `CC(=O)NS(=O)(=O)c1ccc(NC(=O)/C=C/c2cn(-c3ccccc3)nc2-c2ccccc2)cc1`, the IC50 was 1.62 µM (active).
Turning to `CN(C)C(=O)C1CCN(C(=O)/C=C/c2cn(-c3ccccc3)nc2-c2ccccc2)CC1`, the IC50 was > 29.9 µM (inactive).
The value for `Cc1c(C(=O)Nc2ccc(S(=O)(=O)N(C)Cc3ccccc3)cc2)oc2ccc(F)cc12` was > 29.9 µM (inactive).
In the case of `O=C(/C=C/c1cn(-c2ccccc2)nc1-c1ccccc1)NCc1ccccc1`, the IC50 was > 29.9 µM (inactive).
Regarding `CN1C(=O)/C(=C/c2cn(-c3ccccc3)nc2-c2ccccc2)c2ccccc21`, the IC50 was > 29.9 µM (inactive).
Take `CN1CCC(N(C)C(=O)/C=C/c2cn(-c3ccccc3)nc2-c2ccccc2)CC1`: the IC50 is > 29.9 µM (inactive).
As for `CNC(=O)Cc1ccc(NC(=O)/C=C/c2cn(-c3ccccc3)nc2-c2ccc(F)cc2)cc1`, the IC50 was > 29.9 µM (inactive).
As for `Cc1c(C(=O)Nc2ccc(S(=O)(=O)Nc3ncccn3)cc2)oc2ccc(F)cc12`, the IC50 is > 29.9 µM (inactive).
`CCN1CCN(C(=O)/C=C/c2cn(-c3ccccc3)nc2-c2ccccc2)CC1`: the IC50 was > 29.9 µM (inactive).
For `Cc1c(C(=O)Nc2ccc(S(=O)(=O)NCCCN3CCOCC3)cc2)oc2ccc(F)cc12`, the IC50 was > 29.9 µM (inactive).
Turning to `COc1ccc(NC(=O)/C=C/c2cn(-c3ccccc3)nc2-c2ccc(OC)cc2)cc1`, the IC50 was > 29.9 µM (inactive).
Then `Cc1ccc(-c2nn(-c3ccccc3)cc2/C=C/C(=O)Nc2cccc(S(N)(=O)=O)c2)cc1`, with > 29.9 µM (inactive); and `CCOC(=O)N1CCC(NC(=O)/C=C/c2cn(-c3ccccc3)nc2-c2ccccc2)CC1`, with > 29.9 µM (inactive); and `CS(=O)(=O)Nc1cc(NC(=O)/C=C/c2cn(-c3ccccc3)nc2-c2ccccc2)ccc1F`, with 6.38 µM (active).
For `COc1ccc(-c2nn(-c3ccccc3)cc2/C=C/C(=O)Nc2cccc(NC(C)=O)c2)cc1OC`, the IC50 is > 29.9 µM (inactive).
On to `CCN(CC)C(=O)/C=C/c1cn(-c2ccccc2)nc1-c1ccccc1`, for which the IC50 is > 29.9 µM (inactive).
For the compound `Cc1ccc(-c2nn(-c3ccccc3)cc2/C=C/C(=O)Nc2ccc(S(N)(=O)=O)cc2)cc1`, the IC50 was 29.1 µM (inactive).
Turning to `O=C(/C=C/c1cn(-c2ccccc2)nc1-c1ccccc1)Nc1cc(S(=O)(=O)N2CCCC2)ccc1Cl`, the IC50 was > 29.9 µM (inactive).
As to `O=C(/C=C/c1cn(-c2ccccc2)nc1-c1ccccc1)NCCc1c[nH]c2ccccc12`, the IC50 is > 29.9 µM (inactive).
As for `O=C(/C=C/c1cn(-c2ccccc2)nc1-c1ccccc1)NCCO`, the IC50 was > 29.9 µM (inactive).
On to `NC(=O)c1cc(NC(=O)/C=C/c2cn(-c3ccccc3)nc2-c2ccc(F)cc2)c(F)cc1F`, for which the IC50 was > 29.9 µM (inactive).
The value for `O=C(/C=C/c1cn(-c2ccccc2)nc1-c1ccccc1)N1CCN(CC(=O)N2CCCC2)CC1` was > 29.9 µM (inactive).
Take `COC(=O)c1ccc(NC(=O)/C=C/c2cn(CCC#N)nc2-c2ccc(F)cc2)cc1`: the IC50 is > 29.9 µM (inactive).
As for `NS(=O)(=O)c1ccc(NC(=O)/C=C/c2cn(-c3ccccc3)nc2-c2cccc(Cl)c2)cc1`, the IC50 was > 29.9 µM (inactive).
The value for `N#C/C(=C/c1cn(Cc2ccccc2)nc1-c1cccnc1)C(=O)Nc1ccc(C(=O)O)cc1` was 16 µM (inactive); that for `CCN(c1ccccc1)S(=O)(=O)c1ccc(NC(=O)c2oc3ccc(F)cc3c2C)cc1` was > 29.9 µM (inactive); that for `CN(C)CCCNC(=O)/C=C/c1cn(-c2ccccc2)nc1-c1ccccc1` was > 29.9 µM (inactive).
Turning to `COc1ccc(-c2nn(-c3ccccc3)cc2/C=C/C(=O)Nc2ccc(C(=O)O)cc2)cc1`, the IC50 was 1.94 µM (active).
The value for `O=C(/C=C\c1cn(-c2ccccc2)nc1-c1ccc(F)cc1)Nc1ccc(C(=O)O)cc1` was 2.15 µM (active); that for `O=C(/C=C/c1cn(-c2ccccc2)nc1-c1ccc2ccccc2c1)Nc1ccc(C(=O)O)cc1` was 2.18 µM (active).
